Results from PubChem BioAssay AID1663 (Broad Institute, 2009).
Out of some 300,000 compounds screened, about 660 (0.22%) were called active.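 How the source made its calls: active means mean replicate score, as percent of positive control, at or above 50; inconclusive means mean below 50 but at least one replicate at or above 50; inactive means mean and every replicate below 50.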 The entries come from a sample that favours actives as a whole.

Assay: blockers of SFLLRN-triggered platelet ATP release – cell-based, MLPCN, human platelets, primary screen (AID 1663)
Settings: human platelet-rich plasma, SFLLRN dense granule ATP release, luminescence; hits give high values;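 compounds screened at 7.5 µM in platelet-rich plasma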

SMILES	inhibition
CN(C)c1nc(=Nc2cccc(Cl)c2)ss1	-3.66% (inactive)
[O-][N+]12CCCCC1CCCC2CO (stereo not drawn)	4.81% (inactive)
Nc1nonc1-n1nnc(C(=O)N/N=C/c2ccc(Cl)cc2)c1-c1ccc2c(c1)OCO2	2.68% (inactive)
O=C(Nc1ccc(S(=O)(=O)NCC2CCCO2)cc1)c1ccc(F)cc1 (stereo not drawn)	-4.99% (inactive)
CCOC(=O)c1cc2cc3ccccc3cc2oc1=O	8.56% (inactive)
CCN1CCN(C(=O)c2ccc(CN(c3ccc(C)c(C)c3)S(C)(=O)=O)cc2)CC1	3.03% (inactive)
CCOC(=O)/C=C/c1ccc(C(F)(F)F)cc1S(=O)(=O)NC(C)(C)C	0.739% (inactive)
C/C=C/C(=O)OCC(=O)Nc1ccc(F)cc1Cl	1.87% (inactive)
O=C(Nc1ccncc1)Nc1ccc(F)cc1	4.47% (inactive)
CC1(C)CC[C@]2(C(=O)O)CC[C@]3(C)C(=CCC4[C@@]5(C)CC[C@H](O)C(C)(C)C5[C@H](O)C[C@]43C)[C@@H]2C1 (stereo partly drawn)	3.05% (inactive)
CCOC(=O)c1cnc2nc(SCc3ccccc3Cl)[nH]n2c1=O	3.83% (inactive)
Oc1ccc(CNc2ccccc2O)cc1	4.21% (inactive)
CN1CCN(c2ccc(NC(=O)c3ccccc3)cc2)CC1	28.5% (inactive)
CNC(=S)N1CCC(NC(=O)C(Cc2ccc(F)cc2)NC(C)=O)CC1 (stereo not drawn)	0.885% (inactive)
Cc1c(C(=O)NCCN2CCOCC2)sc2nc(-c3ccc(F)cc3)cn12	10.4% (inactive)
OC(c1nc2ccccc2[nH]1)C(O)C(O)C(O)c1nc2ccccc2[nH]1 (stereo not drawn)	-3.4% (inactive)
COc1cc(/C=N/NC(=O)c2ccc(N3CCCC3=O)cc2)ccc1O	-4.06% (inactive)
COc1ccc(S(=O)(=O)NC(C)C(=O)Nc2cccc([N+](=O)[O-])c2)cc1 (stereo not drawn)	3.55% (inactive)
O=C(COC(=O)c1ccc[nH]c1=O)Nc1ccc2c(c1)OC(F)(F)O2	5.92% (inactive)
O=C(Cc1cccs1)Nc1nnc(SCc2ccc(F)cc2)s1	-6.18% (inactive)
CCCCC(=O)Nc1ccccc1N1CCN(c2ccc(F)cc2)CC1	2.05% (inactive)
COC(C[C@@H](O)[C@H](C)[C@H](O)COCc1ccccc1)OC	-0.14% (inactive)
CCOC(CNC(=O)C(=O)NCC(c1ccco1)N1CCN(c2ccc(OC)cc2)CC1)OCC (stereo not drawn)	-9.05% (inactive)
Cc1nc2cc(NC(=O)Nc3cccc(F)c3)ccc2n1C	56.5% (active)
CCC1CCCCN1C(=S)Nc1ccc(S(=O)(=O)Nc2ncccn2)cc1 (stereo not drawn)	-1.83% (inactive)

SMILES	inhibition
Cc1nc2cc(NC(=O)NC3CC3)ccc2n1C	-7.31% (inactive)
COC(=O)c1sc(NC(=O)c2ccc(OC)cc2OC)nc1C	57.3% (active)
CC(C)(C)NC(=O)NC(=O)COC(=O)C1c2ccccc2Oc2ccccc21	-3.75% (inactive)
CN(C)NC(=O)C(NC(=O)c1ccc(N)cc1)C12CC3CC(CC(C3)C1)C2 (stereo not drawn)	-0.607% (inactive)
COC(=O)c1c(NC(=O)CN2C(=O)NC(CCc3ccccc3)C2=O)sc2c1CCCCC2 (stereo not drawn)	-0.263% (inactive)
COc1ccc(C(=O)COC(=O)c2ccc3ccccc3n2)cc1	-2.98% (inactive)
CC(C)Oc1ccc(CCc2n[nH]c(=S)n2Cc2ccccc2)cc1	-6.11% (inactive)
CC(=O)N1CCN(CC(c2ccccc2)c2ccccc2)CC1	7.74% (inactive)
COc1cccc(CNC(=O)CCCC(=O)Nc2cccc([N+](=O)[O-])c2)c1	6.93% (inactive)
O=C(c1ccco1)N1CCN(CCOc2ccccc2)CC1	-1.03% (inactive)
Cc1c(Cl)cccc1NC(=S)NCC(O)c1ccccc1 (stereo not drawn)	3.98% (inactive)
CC(C)(C)c1cc[n+](-c2[nH]c(=O)sc2/C=N/N=C(\[O-])c2ccccc2)cc1	3.87% (inactive)
Cc1ccc(S(=O)(=O)N2CCOCC2)cc1C(=O)OC1CCCCC1=O (stereo not drawn)	-6.92% (inactive)
O=C(CN(C(=O)c1nsc(Cl)c1Cl)c1cccc(F)c1)NC1CCCC1	-4.29% (inactive)
Cc1nc(CC(=O)NNS(=O)(=O)c2ccc(F)c(Cl)c2)cs1	12.2% (inactive)
COc1ccccc1C(=O)COC(=O)CNS(=O)(=O)c1ccc(NC(C)=O)cc1	6.24% (inactive)
CCCC(C)C(=O)OCC(=O)Nc1c(Br)cc(C)cc1Br (stereo not drawn)	20.5% (inactive)
c1ccc2[nH]c(-c3nc4ccccc4[nH]3)nc2c1	76.6% (active)
Cc1nn(CC(=O)NCC2CCCO2)c(=O)c2cc3ccccc3n12 (stereo not drawn)	-4.75% (inactive)
COc1ccc(C2CC(=O)Nc3sc(=N)c4c(N)c(C#N)c(N)nc4c32)cc1OC (stereo not drawn)	92.7% (active)
COc1cc(OC)cc(-c2nnc(SCC(=O)Nc3ccc(C(=O)O)cc3)s2)c1	-1.66% (inactive)
CCOC(=O)C1C(c2ccc(O)cc2)NC(=O)NC1(O)C(F)(F)F (stereo not drawn)	-5.44% (inactive)
C=CCn1c(-c2ccc(Cl)cc2)ccc(C#N)c1=O	1.51% (inactive)
COc1cc2ccccc2cc1C(=O)Nc1nc(C)c(C(C)=O)s1	-6.84% (inactive)
O=C(Nc1nnc(C2CC2)s1)c1ccccn1	-0.73% (inactive)

SMILES	inhibition
COc1cccc(C(=O)c2cc3ccc(O)cc3oc2=O)c1	69.5% (active)
O=C1c2ccccc2C2=Nc3ccccc3SC(c3ccccc3F)C12 (stereo not drawn)	2.23% (inactive)
COc1ccc(C(=O)NC2CC2)cc1OC1CCN(C/C=C/c2ccccc2)CC1	-4.81% (inactive)
Cc1cccc(NC(=O)CCn2c(=O)oc3ccccc32)c1	8.63% (inactive)
CCc1cc(CNC(=O)CC2C(=O)NCCN2CC2CCCCC2)on1 (stereo not drawn)	4.79% (inactive)
CC(CCc1ccc(O)cc1)NCc1ccc(Cl)cc1Cl (stereo not drawn)	1.67% (inactive)
Cn1c(-c2ccco2)nc2cc3ccccc3cc21	66.2% (active)
CC1CCCCN1S(=O)(=O)c1ccc(C(=O)Nc2nnc(-c3cccs3)o2)cc1 (stereo not drawn)	-0.561% (inactive)
CCOc1ccc(C(=O)Nc2ccc(S(=O)(=O)NCC3CCCO3)cc2)cc1OCC (stereo not drawn)	-1.27% (inactive)
O=S(=O)(c1ccccc1)N1CCc2ccccc21	2.42% (inactive)
CC(=O)N/C(=C\c1ccccc1)C(=O)OC(C)C(=O)N(C)c1ccccc1 (stereo not drawn)	-1.59% (inactive)
Cc1ccc(C)c(OCCC(=O)OCC(=O)N2CCN(c3ccccc3)CC2)c1	-18.4% (inactive)
COc1cccc(C(=O)Nc2ccc(N3CCCC3)cc2)c1	87.6% (active)
CNC(=O)C1CC(=O)N(Cc2ccc3c(c2)OCO3)C(=Nc2ccc(F)cc2)S1 (stereo not drawn)	-5.44% (inactive)
O=C(CN1CCOCC1)N1CCCc2c1c(=O)oc1ccc(OCc3ccccc3)cc21	-1.74% (inactive)
C=CCn1c(C)cc(C2=NNC(=NCC)SC2)c1C	50.4% (active)
Cc1cnc(NC(=O)c2ccccn2)s1	52.7% (active)
CCOc1ccc(/C(O)=C2\C(=O)C(=O)N(c3ccc(OC)cc3)C2c2ccccc2[N+](=O)[O-])cc1 (stereo not drawn)	14.9% (inactive)
COc1cccc(C(=O)Nc2ccc(N3CCN(C(=O)c4ccco4)CC3)cc2)c1	-47.4% (inactive)
O=C(Nc1ccc(-n2cccn2)cc1)C1CCN(Cc2ccsc2)CC1	0.088% (inactive)
COCCNC(=O)NC(=O)COC(=O)C1(c2ccc(Cl)cc2)CC1	11.8% (inactive)
COc1ccc(C(C)=O)cc1CN1C(=O)NC2(CCCCC2C)C1=O (stereo not drawn)	-14.5% (inactive)
CN=C1S/C(=C\c2c(OC)cc(OC)cc2OC)C(=O)N1C	10.3% (inactive)
